The results in this text go back to PubChem BioAssay.

SMILES strings stand for the structures.

The experiment is described as follows: mitochondrial membrane potential change in A549 cells, profiling panel, cell-based, JC-1 fluorescence, basal, 24 h, 100 nL (AID 1138).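 Note: A549 lung adenocarcinoma cells under basal conditions with no added stimulus; test concentration not given here.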 Conditions: higher = more signal.
`C=CC[C@]1(C(=O)O)N=C(c2ccc(OCCCO)cc2)O[C@H]1c1ccccc1CN=[N+]=[N-]` showed a z-score of 0.00796. The compound `C[N+](C)(C)CCCCNC(=O)[C@H]1C[C@H]2C(=O)N3CCC[C@H]3C(=O)N2[C@H]1c1ccc(O)cc1` showed a z-score of -0.515. The figure for `[N-]=[N+]=NCc1ccccc1[C@@H]1OC(c2ccc(OCCCO)cc2)=N[C@]1(Cc1ccccc1)C(=O)O` is 1.36; for `CN(C)CCCN1C(=O)[C@@]2(c3ccc([N+](=O)[O-])cc3)CC(=O)N(C3CCCCC3)[C@@H]2c2ccc(CO)cc21` it is -0.493; for `CCOC1=C2C(c3ccc(C)cc3)N(S(=O)(=O)c3ccc(C)cc3)CC2n2c(=O)n(-c3ccccc3)c(=O)n2C1` (configuration not stated) it is 0.374. The figure for `O=C1c2ccccc2[C@](Cc2ccccc2I)(C(=O)O)[C@H](c2ccc(CO)cc2)N1Cc1ccccc1C(F)(F)F` is -0.635. The figure for `CCCCCCCCCCC(O)C1C=CC2C(=O)N(c3ccccc3)C(=O)C2N1Nc1ccc([N+](=O)[O-])cc1` (configuration not stated) is 2.09; for `CCOC(=O)C1=CC[C@@H](c2cccc(Cl)c2)N(S(=O)(=O)c2ccc(C)cc2)[C@H]1c1ccc(C#N)cc1` it is 1.22. With `CCCCCCC#C[Si](O[C@H](c1ccccc1)c1cn([C@H](C)c2ccccc2)nn1)(C(C)C)C(C)C`, the z-score worked out at 3.27.

The compound `O=C(NCC(F)(F)F)[C@@H]1c2ccccc2C(=O)N(Cc2ccccc2)[C@H]1c1ccc(CO)cc1` showed a z-score of 0.764. As to `O=C1OCC=C[C@H]2OC34C=CCN(c5ccc(Cl)cc5)C(=O)[C@H]3N(CCCO)C(=O)[C@@H]4[C@@H]12` (some centres not stated), the z-score is -0.353. As for `CCOC(=O)N1C(c2ccc(OCCCO)cc2)=NC(C(=O)OC)N1C(=O)OCC` (configuration not stated), the figure is -0.541.
